Whole data set: some 25,000 sequences, median “ln(normalized median fluorescence intensity)” near 7.1, cut for the highest 2% near 10. Shown is part of a subset that was picked to be rich in the highest values.
The sequences below were run on PfSIP2 AP2 domain 1 (GST-tagged) (assay: gcPBM binding intensity (ln(normalized median fluorescence intensity)); higher = stronger DNA binding).
In short: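 In this array assay, P. falciparum DNA-binding domains with a GST tag, expressed in E. coli, were applied for 1 h to primer-extended double-stranded 36-bp intergenic genomic probes and negative controls on an Agilent 4 × 180k array. Bound protein was visualised with Alexa488 anti-GST antibody at 488 nm. Binding intensity is the highest Masliner-normalised natural-log median intensity across replicate spots of either probe orientation.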

| Sequence | gcPBM binding intensity (ln) |
| --- | --- |
| AAGACAATATATGCAGTGCATATACATACATATATA | 8.3 |
| ATATAAAATACATGGGTGCAATATATTAAACAAATA [GTGCAC_site9421] | 10.8 |
| AAAAATAAAAGGTGTGCACACAAAAATATATATATA [CACACA_site8507] | 8.89 |
| CCCCTTAATTAAAGGAGTACTATTTGTGAATAATAT [XGTACX_site4715] | 7.47 |
| TTTTAACATATAAGTACACACATATAATCAATCATA [CACACA_site2325] | 7.25 |
| TAATAAATGTTATTAGTGCATAATAGATAATATATT | 8.29 |
| TACAAAATATATATGACACACATAAAAAAAAGTATA [CACACA_site1373] | 6.96 |
| TTTTCAAAAATATATACACACATGCATATTACGGTG [CACACA_site775] | 6.98 |
| AACACATACATATATGCACACATTTTATTCCATTAT [CACACA_site2834] | 8.05 |
| TTAATTGACATAAAAAGTACTCATATAGATATGCAC [XGTACX_site6391] | 8.9 |
| TATTAATTTATTTGTTGTACGTAAATATGCTTGTTT [XGTACX_site6591] | 7.26 |
| TTGATTATAATTAGTACACACAAAATACATGCGGGG [CACACA_site2277] | 7.82 |
| GTTATAAATAAATACACACATACAAAAATATGACGT [CACACA_site1154] | 6.94 |
| AAGTAGTGTTAATACTGTACTTATATTTTTTATTAT [XGTACX_site8264] | 6.92 |
| ATTATGCACCAACACACACACACACTCCTAAAAAAT [CACACA_site8822] | 11.1 |
| TGTTAAAATTATTTGGTGCACTTGTTTTACCTTATT | 11.3 |
| TTTATTTATGTGTGGGTGCATATACGTATGATGTAT | 10.6 |
| TTTATATTTTTTTTTGCACACTTTAAAAAAATATAT [CACACA_site1146] | 7.4 |
| AAACAGAATACATATACACACATACAAAAAAGTGCA [CACACA_site8235] | 7.52 |
| AAAATCTAATATAATGCACACATAAAAAAAAAATCA [CACACA_site8871] | 7.17 |
| ATTTTAAAAAGGATAGTGCAAATGTTAAAATAGGAC | 8.74 |
| ATATGTTATATAAATATATATATATATATATATATA [TGCATGCA_negctrl_site594] | 9.55 |
| AATTATATGAAATAAACACACATATGTAATATTACA [CACACA_site1928] | 6.76 |

| Sequence | gcPBM binding intensity (ln) |
| --- | --- |
| ATTTATTTTATATGTTGTACAAACATTTTAAAACAT [XGTACX_site6919] | 6.95 |
| TTCTTTTCTCTTTTAATCATATTATATAAATGAATA [CACACA_negctrl_site820] | 7.29 |
| TACATAAATTTTAATACATGCAAATAAAATATATAA [TGCATGCA_site131] | 6.94 |
| AGGTGCTTAATATATACACACATACAGATATATATA [CACACA_site5552] | 7.6 |
| CTTCTTATTTTCTAATGTACGTACAAATCATTTATA [XGTACX_site2176] | 8 |
| TTTTTTTTTTTTTTTGTGCACAATATAATTTTTAAT [GTGCAC_site9747] | 8.64 |
| ATGTTAATTAATGAGGTGCATTGAATATTTCAATAA | 10.6 |
| TATATATATAAGTGCACACTGAACCAAGAAAATTAT [CACACA_site3008] | 10.5 |
| AAAAAATAAATAAATACACACACACTAATATATATA [CACACA_site8488] | 7.67 |
| ATTGTGGCAATATATTGTACATGTAATATAAATATA [XGTACX_site5415] | 7.06 |
| ATATCAAATAATTTAGTGCACTTTTTTTTTTCTTTT [GTGCAC_site9629] | 10.4 |
| TTTTCTCTAAAAAGGTGTACAACTAATAATGCACTG [XGTACX_site6074] | 9.09 |
| TTTTTTATTTTGTGCACACACATAAAAATATAAATA [CACACA_site6497] | 9.8 |
| TATGGAAGAAAATATACACACAAAAAAAAAAAATGG [CACACA_site4924] | 6.99 |
| ATACGAAAAAATAGACGTACTATGAAATAATAATTT [XGTACX_site8387] | 6.87 |
| TGTACACCCAGAAATGCACACACATATATATATATA [CACACA_site8716] | 9.53 |
| ATTATAAAAGAATTTTTTTTTATTTCATTAAAATAT [CACACA_negctrl_site1137] | 6.57 |
| AAATTTAACAACTTCAAACACACAATATATATATAT [CACACA_site2092] | 8.91 |
| TAAATTATAATATGCACACAAAATGTTATATTAAAA [CACACA_site376] | 7.01 |
| TTCTTAAAAGGAAAGGTGCAACTTTATCATTTTCTT | 10.9 |
| TTTTTCTAATTATGCACACATATCAAAATATTCAAT [CACACA_site2749] | 9.18 |
| AAATGAATATTCATAGTGCAATATATAAATGAAAAT | 7.94 |
| ATTATTTTGTTTATTACATGCAGGTGTATATTACAG [TGCATGCA_site723] | 7.2 |

| Sequence | gcPBM binding intensity (ln) |
| --- | --- |
| TCATTTTAATTAAAAGTGCAAAAAATAATATAACTA [GTGCAC_site9968] | 8.31 |
| TTTATATTAATTGATGTGCACTGAAATATTTGTCCA [GTGCAC_site9655] | 10.2 |
| AGTGCATAATATTTATGTACGTATCACATATATTTT [XGTACX_site5166] | 9.05 |
| TATAAATATCTGTATGCACACATTTTTTTTGGAAAA [CACACA_site4734] | 8.04 |
| AAAAATAAAGGGTGTGCACACAAAAATATATATATA [CACACA_site1727] | 9.1 |
| ATATATGTATTTAATACACACAAAACTTTCATTCCA [CACACA_site3531] | 6.9 |
| TACATATAAATAATAACACACACCTAGGTACATGGA [CACACA_site838] | 6.89 |
| CACCCACCCAGACACACACACACACCCCCACCCATA [CACACA_site367] | 7.6 |
| TATATTATCAAAATGGTGCAATAATTTCTATATTAT [GTGCAC_site9772] | 9.9 |
| AAAAAAAAAACACACACATGCACATCATATTATATA [TGCATGCA_site133] | 7.03 |
| ATATAAGTACGGCATGCATGCACATTTTTTTATTCC [TGCATGCA_site101] | 7.09 |
| TGTAGAAATGGGTGCACACACATATAAAATCTATAT [CACACA_site7224] | 12.2 |
| AATAATTCATCATATGCACACACAATACCAAAATGT [CACACA_site7945] | 8.05 |
| TGCACAAAATTATGCACACACCTAAAATTAATTTTT [CACACA_site5596] | 8.28 |
| AAATTAAAGGCATAAAAGAAAATATTTAATAAAAAA [CACACA_negctrl_site1689] | 6.57 |
| CACATATACAAAAAGAAATGTTTAGTTGAAAATTAA [CACACA_negctrl_site1407] | 6.67 |
| TTTAACTTTTATATAACACACATATTGTAATTATGT [CACACA_site6486] | 7.05 |
| TATTTATGCACGCGTGCACACACATATGAAAAAAGG [CACACA_site9090] | 10.4 |
| TGATATAAAATTAAAGTGCAAAAAAAAAATAAAAAA | 8.36 |
| ACATATATGTATAATACACACACTAATATATAATTG [CACACA_site1966] | 7.15 |
| AAATTATATTATTGAACACACGTTTGGTAATGTTTT [CACACA_site5469] | 6.78 |
| TTTAAATACAGACATACACACATACACAGACATATA [CACACA_site4460] | 6.97 |
| TAGAATGTATGTAGTGCACACCTCTATAATATATTA [CACACA_site1873] | 10.7 |

| Sequence | gcPBM binding intensity (ln) |
| --- | --- |
| AAACAAAAAATATATACACACTAAACATAAAAAAAA [CACACA_site4185] | 6.86 |
| TATTTACACCCATGCGCACACATAAATAAATAATAG [CACACA_site5350] | 8.34 |
| ATAAAATAAAATAAATGTACACGAAAAAAAATATTT [XGTACX_site3747] | 7.25 |
| CATATAAATATTTGTGCACACAATTATTAATAATTA [CACACA_site3884] | 9.35 |
| AAGATCGCATGAAATGAACACACATAAAAAAAATAT [CACACA_site9353] | 7.05 |
| CTTTGGTTATAACACACATGCACACGTAAATAAATA [TGCATGCA_site976] | 7.63 |
| AAAGAAATAAGGTGCACACATATACAGATATATATA [CACACA_site4399] | 11.9 |
| TAAGAGTAGTTATATACACACATGTATATTATAGTT [CACACA_site6815] | 6.84 |
| TACAGTTCAATGAAGGTGCAATTAATATATAAAATA | 10.2 |
| AATATTGCACCATTTTGTACATAATATATTCAAATA [XGTACX_site475] | 10.7 |
| TAATTATGCCAACACACACACACACCCAACTAAAAA [CACACA_site8823] | 7.32 |
| ATATGTAAATAAATATGTACTCATTTATTATTTTAT [XGTACX_site8748] | 7.06 |
| CCATTTTAAATATGCACACAGATGCACTAACCCATT [CACACA_site1883] | 10.7 |
| ATTTTCACCTGAACGGTGCATATTTAATTTTAGGTT | 10.5 |
| AATGATATATTTAAATGTACACATGAAATATAATAT [XGTACX_site2678] | 7.06 |
| ATTATATAATAATGCATGCACCTTATTTTCATTTCA [GTGCAC_site9922] | 10.7 |
| TCTTTTTTAAATAAAAGTACAAAAAAAAATAAAAAA [XGTACX_site2670] | 6.93 |
| TACAATTCGTAATACACACACATATAAATAAATATT [CACACA_site7720] | 7.28 |
| AAAAAAAATGATAATATACACACTTATGGGAGAGCG [CACACA_site2516] | 6.97 |
| TATGCACCCAGACACACACACACAACTAAAAAATAA [CACACA_site2567] | 10.7 |
| TTTGTATAGTTGTAGGTGCATATCATTTTTAAATGT [GTGCAC_site9708] | 10.4 |
| ATTATTTGATTAAAGGTGCAAGGATAATAATAAAAC | 10.3 |
| TCTTTGTATATATGTTCATTTGTAATATATATTCAT [TGCATGCA_negctrl_site467] | 7.18 |

Reference: the supplement of paper PMC11417369
